# The full list was thinned out, with the strongest signals kept by preference.
# B1: SRA-1 (Homo sapiens), P21757 (protein)
# chain: MEQWDHFHNQQEDTDSCSESVKFDARSMTALLPPNPKNSPSLQEKLKSFKAALIALYLLVFAVLIPLIGIVAAQLLKWETKNCSVSSTNANDITQSLTGKGNDSEEEMRFQEVFMEHMSNMEKRIQHILDMEANLMDTEHFQNFSMTTDQRFNDILLQLSTLFSSVQGHGNAIDEISKSLISLNTTLLDLQLNIENLNGKIQENTFKQQEEISKLEERVYNVSAEIMAMKEEQVHLEQEIKGEVKVLNNITNDLRLKDWEHSQTLRNITLIQGPPGPPGEKGDRGPTGESGPRGFPGPIGPPGLKGDRGAIGFPGSRGLPGYAGRPGNSGPKGQKGEKGSGNTLTPFTKVRLVGGSGPHEGRVEILHSGQWGTICDDRWEVRVGQVVCRSLGYPGVQAVHKAAHFGQGTGPIWLNEVFCFGRESSIEECKIRQWGTRACSHSEDAGVTCTL
# Experiments:
# Test in all cases: glycan array binding signal (z-score within array); higher = stronger binding
# Settings in all cases: glycan notation: IUPAC condensed, linker removed
# [1] = target: Fuc(a1-2)Gal(b1-3)GlcNAc(b1-3)[Gal(b1-4)GlcNAc(b1-6)]Gal(b1-4)Glc
# Procedure, shortened: (§1)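 Columns mapping to the same glycan were averaged after glycan names were converted to IUPAC-condensed notation. The data come from 3228 arrays in the Consortium for Functional Glycomics database, limited to those with an available protein sequence. Binding is reported as a within-array Z-score averaged across arrays of one protein sequence and across linkers.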
# [2] = target: Fuc(a1-2)Gal(b1-4)GlcNAc(b1-2)Man(a1-3)[Fuc(a1-2)Gal(b1-4)GlcNAc(b1-2)Man(a1-6)]Man(b1-4)GlcNAc(b1-4)[Fuc(a1-6)]GlcNAc
# Procedure, shortened: as §1
# [3] = target: Fuc(a1-2)Gal(b1-4)GlcNAc(b1-3)Gal(b1-4)GlcNAc(b1-2)Man(a1-3)[Fuc(a1-2)Gal(b1-4)GlcNAc(b1-3)Gal(b1-4)GlcNAc(b1-2)Man(a1-6)]Man(b1-4)GlcNAc(b1-4)GlcNAc
# Procedure, shortened: as §1
# [4] = target: Fuc(a1-2)Gal(b1-4)GlcNAc(b1-3)[Fuc(a1-2)Gal(b1-4)GlcNAc(b1-6)]GalNAc
# Procedure, shortened: as §1
# [5] = target: Fuc(a1-2)Gal(b1-4)[Fuc(a1-3)]GlcNAc(b1-3)[Neu5Ac(a2-6)Gal(b1-4)GlcNAc(b1-6)]Gal(b1-4)Glc
# Procedure, shortened: as §1
# [6] = target: Fuc(a1-2)[Gal(a1-3)]Gal(b1-3)GlcNAc(b1-3)GalNAc
# Procedure, shortened: as §1
# [7] = target: Fuc(a1-2)[GalNAc(a1-3)]Gal(b1-3)GalNAc(b1-3)Gal(a1-4)Gal(b1-4)Glc
# Procedure, shortened: as §1
# [8] = target: Fuc(a1-2)[GalNAc(a1-3)]Gal(b1-3)GlcNAc(b1-2)Man(a1-3)[Fuc(a1-2)[GalNAc(a1-3)]Gal(b1-3)GlcNAc(b1-2)Man(a1-6)]Man(b1-4)GlcNAc(b1-4)GlcNAc
# Procedure, shortened: as §1
# [9] = target: Fuc(a1-2)[GalNAc(a1-3)]Gal(b1-4)[Fuc(a1-3)]GlcNAc
# Procedure, shortened: as §1
# [10] = target: Fuc(a1-2)[GalNAc(a1-3)]Gal(b1-4)[Fuc(a1-3)]GlcNAc(b1-3)GalNAc
# Procedure, shortened: as §1
# [11] = target: Fuc(a1-3)[Gal(b1-4)]Glc6S
# Procedure, shortened: as §1
# [12] = target: Fuc(a1-3)[Gal(b1-4)]GlcNAc(b1-6)GalNAc
# Procedure, shortened: as §1
# [13] = target: Fuc(a1-3)[Gal(b1-4)]GlcNAc(b1-6)[Gal(b1-3)GlcNAc(b1-3)]Gal(b1-4)Glc
# Procedure, shortened: as §1
# [14] = target: Fuc(a1-3)[Gal3S(b1-4)]GlcNAc6S
# Procedure, shortened: as §1
# [15] = target: Fuc(a1-3)[GalNAc(b1-4)]GlcNAc
# Procedure, shortened: as §1
# [16] = target: Gal(a1-3)Gal(b1-4)GlcNAc
# Procedure, shortened: as §1
# [17] = target: Gal(a1-4)Gal(b1-4)Glc
# Procedure, shortened: as §1
# [18] = target: Gal(b1-3)GalNAc(a1-3)[Fuc(a1-2)]Gal(b1-4)GlcNAc
# Procedure, shortened: as §1
# [19] = target: Gal(b1-4)GlcNAc(b1-2)[Gal(b1-4)GlcNAc(b1-6)]Man(a1-6)[GlcNAc(b1-4)][Gal(b1-4)GlcNAc(b1-2)[Gal(b1-4)GlcNAc(b1-4)]Man(a1-3)]Man(b1-4)GlcNAc(b1-4)[Fuc(a1-6)]GlcNAc
# Procedure, shortened: as §1
# [20] = target: Gal(b1-4)GlcNAc(b1-3)Gal(b1-4)GlcNAc(b1-2)Man(a1-3)[Gal(b1-4)GlcNAc(b1-3)Gal(b1-4)GlcNAc(b1-2)Man(a1-6)]Man(b1-4)GlcNAc(b1-4)GlcNAc
# Procedure, shortened: as §1
# [21] = target: Gal(b1-4)GlcNAc(b1-3)Gal(b1-4)GlcNAc(b1-3)Gal(b1-4)GlcNAc
# Procedure, shortened: as §1
# [22] = target: Gal(b1-4)GlcNAc(b1-3)Gal(b1-4)GlcNAc(b1-6)[Gal(b1-3)]GalNAc
# Procedure, shortened: as §1
# [23] = target: Gal(b1-4)GlcNAc(b1-6)GalNAc
# Procedure, shortened: as §1
# [24] = target: Gal3S6S(b1-4)GlcNAc
# Procedure, shortened: as §1
# [25] = target: GalNAc(b1-3)Gal(a1-4)Gal(b1-4)GlcNAc
# Procedure, shortened: as §1
# [26] = target: GalNAc(b1-4)GlcNAc
# Procedure, shortened: as §1
# [27] = target: Glc(a1-6)Glc(a1-6)Glc(a1-6)Glc
# Procedure, shortened: as §1
# [28] = target: GlcNAc(a1-4)Gal(b1-4)GlcNAc
# Procedure, shortened: as §1
# [29] = target: GlcNAc(b1-2)[GlcNAc(b1-4)]Man(a1-3)[GlcNAc(b1-4)][GlcNAc(b1-2)[GlcNAc(b1-6)]Man(a1-6)]Man(b1-4)GlcNAc(b1-4)[Fuc(a1-6)]GlcNAc
# Procedure, shortened: as §1
# [30] = target: GlcNAc(b1-2)[GlcNAc(b1-6)]Man(a1-6)[GlcNAc(b1-2)Man(a1-3)]Man(b1-4)GlcNAc(b1-4)[Fuc(a1-6)]GlcNAc
# Procedure, shortened: as §1
# [31] = target: GlcNAc(b1-3)Gal(b1-4)GlcNAc(b1-2)Man(a1-3)[GlcNAc(b1-3)Gal(b1-4)GlcNAc(b1-2)Man(a1-6)]Man(b1-4)GlcNAc(b1-4)GlcNAc
# Procedure, shortened: as §1
# [32] = target: GlcNAc(b1-3)Gal(b1-4)GlcNAc(b1-3)Gal(b1-4)GlcNAc(b1-3)GalNAc
# Procedure, shortened: as §1
# [33] = target: GlcNAc(b1-6)Gal(b1-4)GlcNAc
# Procedure, shortened: as §1
# [34] = target: Man(a1-2)Man(a1-2)Man(a1-3)Man
# Procedure, shortened: as §1
# [35] = target: Man(a1-3)[Man(a1-6)]Man(b1-4)GlcNAc(b1-4)[Fuc(a1-6)]GlcNAc
# Procedure, shortened: as §1
# [36] = target: Neu5Ac(a2-3)Gal(b1-4)GlcNAc(b1-2)[Neu5Ac(a2-3)Gal(b1-4)GlcNAc(b1-6)]Man(a1-6)[Neu5Ac(a2-3)Gal(b1-4)GlcNAc(b1-2)Man(a1-3)][GlcNAc(b1-4)]Man(b1-4)GlcNAc(b1-4)GlcNAc
# Procedure, shortened: as §1
# [37] = target: Neu5Ac(a2-3)Gal(b1-4)GlcNAc(b1-3)Gal(b1-4)GlcNAc
# Procedure, shortened: as §1
# [38] = target: Neu5Ac(a2-3)Gal(b1-4)GlcNAc(b1-3)Gal(b1-4)GlcNAc(b1-3)[Neu5Ac(a2-3)Gal(b1-4)GlcNAc(b1-3)Gal(b1-4)GlcNAc(b1-6)]GalNAc
# Procedure, shortened: as §1
# [39] = target: Neu5Ac(a2-3)Gal(b1-4)[Fuc(a1-3)]GlcNAc(b1-3)GalNAc
# Procedure, shortened: as §1
# [40] = target: Neu5Ac(a2-3)Gal(b1-4)[Fuc(a1-3)]GlcNAc(b1-6)[Gal(b1-3)]GalNAc
# Procedure, shortened: as §1
# [41] = target: Neu5Ac(a2-3)GalNAc
# Procedure, shortened: as §1
# [42] = target: Neu5Ac(a2-6)Gal(b1-4)GlcNAc(b1-2)Man(a1-3)[GlcNAc(b1-4)][Neu5Ac(a2-6)Gal(b1-4)GlcNAc(b1-2)Man(a1-6)]Man(b1-4)GlcNAc(b1-4)GlcNAc
# Procedure, shortened: as §1
# [43] = target: Neu5Ac(a2-6)Gal(b1-4)GlcNAc(b1-2)Man(a1-6)Man(b1-4)GlcNAc(b1-4)GlcNAc
# Procedure, shortened: as §1
# [44] = target: Neu5Ac(a2-6)Gal(b1-4)GlcNAc(b1-3)GalNAc
# Procedure, shortened: as §1
# [45] = target: Neu5Gc(a2-3)Gal(b1-4)GlcNAc(b1-3)Gal(b1-4)GlcNAc(b1-2)Man(a1-3)[Neu5Gc(a2-3)Gal(b1-4)GlcNAc(b1-3)Gal(b1-4)GlcNAc(b1-2)Man(a1-6)]Man(b1-4)GlcNAc(b1-4)GlcNAc
# Procedure, shortened: as §1
binder,measurement,setting,value
B1,glycan array binding signal (z-score),[1],-0.462
same,glycan array binding signal (z-score),[2],-0.606
same,glycan array binding signal (z-score),[3],0.064
same,glycan array binding signal (z-score),[4],1.17
same,glycan array binding signal (z-score),[5],0.274
same,glycan array binding signal (z-score),[6],-0.365
same,glycan array binding signal (z-score),[7],-0.415
same,glycan array binding signal (z-score),[8],0.613
same,glycan array binding signal (z-score),[9],1.28
same,glycan array binding signal (z-score),[10],21.8
same,glycan array binding signal (z-score),[11],1.43
same,glycan array binding signal (z-score),[12],-0.092
same,glycan array binding signal (z-score),[13],-0.456
same,glycan array binding signal (z-score),[14],0.048
same,glycan array binding signal (z-score),[15],1
same,glycan array binding signal (z-score),[16],-0.529
same,glycan array binding signal (z-score),[17],4.58
same,glycan array binding signal (z-score),[18],0.047
same,glycan array binding signal (z-score),[19],-0.205
same,glycan array binding signal (z-score),[20],0.208
same,glycan array binding signal (z-score),[21],-0.32
same,glycan array binding signal (z-score),[22],-0.129
same,glycan array binding signal (z-score),[23],0.967
same,glycan array binding signal (z-score),[24],0.399
same,glycan array binding signal (z-score),[25],1.15
same,glycan array binding signal (z-score),[26],1.24
same,glycan array binding signal (z-score),[27],0.295
same,glycan array binding signal (z-score),[28],-0.118
same,glycan array binding signal (z-score),[29],-0.311
same,glycan array binding signal (z-score),[30],0.625
same,glycan array binding signal (z-score),[31],-0.204
same,glycan array binding signal (z-score),[32],0.215
same,glycan array binding signal (z-score),[33],0.773
same,glycan array binding signal (z-score),[34],-0.235
same,glycan array binding signal (z-score),[35],-0.293
same,glycan array binding signal (z-score),[36],-0.583
same,glycan array binding signal (z-score),[37],0.027
same,glycan array binding signal (z-score),[38],0.253
same,glycan array binding signal (z-score),[39],1.05
same,glycan array binding signal (z-score),[40],1.18
same,glycan array binding signal (z-score),[41],-0.364
same,glycan array binding signal (z-score),[42],-0.341
same,glycan array binding signal (z-score),[43],0.243
same,glycan array binding signal (z-score),[44],-0.285
same,glycan array binding signal (z-score),[45],0.684

# Source: the supplement of paper PMC8728848
